{"source": "PubChem BioAssay (NCI)", "note": "Compounds without any hit were thinned out: in the full panel of roughly 83,000, 20% have a hit.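 Compound tested at a single concentration for 48 hours in 96-well plates; a percent growth value below 10 was scored as active.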 A number with no mark means an inactive call. Activity calls are given as the source filed them.", "data": [{"system": "HOP-92 NSCLC", "assay": "NCI-60 one-dose screen, 48 h (100 = growth as untreated, 0 = no growth, -100 = all killed)", "details": "10 µM unless noted", "units": {"growth": "%"}, "values": [{"smiles": "Oc1[nH]c2ccc(Cl)cc2c1N=Nc1nc(N=Nc2c(O)[nH]c3ccc(Cl)cc23)nc(N2CCOCC2)n1", "growth": 26}, {"smiles": "CCC1=Cc2c(OC)cccc2OC12C=Cc1c(OC)cccc1O2", "note": "(stereo unspecified)", "growth": 44}, {"smiles": "CCCC/C(=C\\c1ccc(O)c(O)c1)C(=O)NC(Cc1ccccc1)C(=O)C(=O)NCCc1ccc(OC)cc1", "note": "(stereo unspecified)", "growth": 86.2}, {"smiles": "CC/C(=C(/c1ccc(Cl)cc1)c1ccc(OCCN)cc1)c1ccccc1", "growth": 103}, {"smiles": "Cc1ccc(S(=O)(=O)c2nc(-c3ccc(F)cc3)oc2S(C)(=O)=O)cc1", "growth": 63}]}, {"system": "NCI-H522 lung", "assay": "NCI-60 one-dose screen, 48 h (100 = growth as untreated, 0 = no growth, -100 = all killed)", "details": "10 µM unless noted", "values": [{"smiles": "COc1ccc(C2C(C#N)=C(/N=C/c3ccc(Cl)cc3)Oc3c2sc2c(C)cccc32)cc1", "note": "(stereo unspecified)", "growth": "-40.8% (active)"}, {"smiles": "CN1CC[C@@H]2[C@@]3(C)CC[C@H](O)C(C)(C)[C@@H]3CC[C@@]2(C)[C@]2(C)CC[C@@]3(CO)CCC(C)(C)C[C@@H]3C12", "note": "(stereo partly specified)", "growth": "98%"}, {"smiles": "Clc1ccc2c(N/N=C/c3c[nH]c4ccccc34)ccnc2c1", "growth": "-77.6% (active)"}, {"smiles": "O=c1c2cc(-c3ccc(F)cc3F)ccc2n(Nc2ccccc2)c(=O)n1-c1cccc(C(F)(F)F)c1", "growth": "-5.32% (active)"}, {"smiles": "NC1[C@H]2CN(c3cnc(C(=O)Nc4cc(F)cc5cccnc45)cn3)C[C@@H]12", "note": "(stereo partly specified)", "growth": "46.6%"}, {"smiles": "CCOC(=O)c1cccc(NC2=C(Cl)C(=O)c3nc(C)ccc3C2=O)c1", "growth": "88.4%"}, {"smiles": "O=C(CSc1nnc(-c2cccs2)n1-c1ccccc1)Nc1ccccc1", "growth": "57.7%"}, {"smiles": "CCc1cc2c(cc1Cl)nc1c(=O)[nH]c(=O)nc-1n2CCOCC(C)C", "growth": "55.6%"}, {"smiles": "Cc1csc(/N=C(N)/N=C(\\N)c2cccc(C#N)c2)n1", "growth": "79.6%"}, {"smiles": "Clc1ccc(CSc2nnc(-c3ccc(Cl)cc3)n2-c2ccccc2)cc1", "growth": "70.1%"}, {"smiles": "C#Cc1nc(C(=O)NCCCCCCC(=O)NO)cs1", "growth": "-58.5% (active)"}, {"smiles": "CCCNNC(=O)c1ccc(-c2ccc(NC(=O)CCCCCCC(=O)N[C@H](C(=O)N3C[C@H](O)C[C@H]3C(=O)N[C@@H](C)c3ccc(-c4scnc4C)cc3)C(C)(C)C)cc2)cc1", "growth": "10%"}, {"smiles": "CN1CCN(c2ccc(Nc3nc(NCCNC(=O)c4ccccc4)c4sccc4n3)cc2)CC1", "growth": "68.4%"}, {"smiles": "COc1cc2c3c(cc4c5c(ccc4c3c1OC)OCO5)N(CCN(C)C)C2=O", "growth": "-6.46% (active)"}, {"smiles": "N#Cc1c(-c2cccs2)cc(-c2cnccn2)nc1SCC(=O)N/N=C/c1ccc(Cl)cc1", "growth": "93.7%"}, {"smiles": "COC(=O)c1cccc(NC2=CC(=O)C(C)=C(C)C2=O)c1", "growth": "93.6%"}, {"smiles": "C#Cc1nc(/C=C/CCCCCCC(=O)NO)cs1", "growth": "-61.4% (active)"}, {"smiles": "CC(=O)Nc1nc(C)c(-c2csc(Nc3ccccc3)n2)s1", "growth": "9.26% (active)"}, {"smiles": "CC1=C(C)C(=O)C(Nc2ccc3c(c2)OCO3)=C(Br)C1=O", "growth": "96.5%"}, {"smiles": "N#Cc1cccc(-c2cc(-c3ccc4c(c3)OCCO4)[nH]n2)c1", "growth": "23.8%"}, {"smiles": "COc1ccc2c(c1)c(-c1nc(N)nnc1-c1c[nH]c3ccccc13)cn2C", "growth": "29.9%"}, {"smiles": "CC1(C)CC[C@]23CC[C@]4(C)[C@H](CC[C@@H]5[C@@]6(C)CC[C@H](N)C(C)(C)[C@@H]6CC[C@]54C)[C@H]2[C@H]1OC3", "growth": "99%"}, {"smiles": "Fc1cccc(Cl)c1/C=N/Nc1nc(N/N=C/c2c(F)cccc2Cl)nc(N2CCCCC2)n1", "growth": "10.4%"}, {"smiles": "Cc1ccccc1N1CCN(C2=C(Cl)C(=O)c3ncccc3C2=O)CC1", "growth": "-28% (active)"}, {"smiles": "CC(=O)OC[C@@]12Oc3c(cccc3-c3ccc(O)c4c3O[C@]3(COC(C)=O)C(=C4O)C(=O)C[C@H](C)[C@@H]3OC(C)=O)C(O)=C1C(=O)C[C@H](C)[C@@H]2OC(C)=O", "growth": "-7.22% (active)"}, {"smiles": "COc1ccc(CC(C)=C(c2ccc(OCCN3CCCC3)cc2)c2ccc(OCCN3CCCC3)cc2)cc1", "growth": "-86% (active)"}, {"smiles": "CNC(=O)c1cc(N2CCc3cc(NC(=O)Nc4ccc(N5CCOCC5)c(C(F)(F)F)c4)ccc32)ccn1", "growth": "45.8%"}, {"smiles": "CN(C)CC(=O)Nc1nc(-c2cccc(NS(=O)(=O)c3cccc4c(N(C)C)cccc34)c2)cs1", "growth": "76.7%"}, {"smiles": "NCCNC(=O)c1cccc(COc2ccccc2NC(=O)c2cc(Cl)c(Cl)[nH]2)c1", "growth": "104%"}, {"smiles": "COc1cccc2c1C=CC1(O2)Oc2cccc(OC)c2C=C1C", "note": "(stereo unspecified)", "growth": "12.6%"}, {"smiles": "COc1ccc(-c2c(C(N)=O)c(N)n(Cc3nc4ccccc4[nH]3)c(=O)c2C#N)c(OC)c1", "growth": "95.2%"}]}]}
